In the library only some 0.52% were active in any assay of this set; here they are far more common.
TRPML1 agonist: qHTS for Agonists of the Human Mucolipin Transient Receptor Potential 1 (TRPML1). AID 624414, 2012. Mucolipin-1 (Homo sapiens), Q9GZU1. actives 0.12% (n = 410,000). activation, % (concentration not given with the values). TRPML1-expressing cells, Ca2+ dye fluorescence, FDSS; in the data active = activation above about 50%; inconclusive = mostly about 30% to 49%; note: 0% is about no effect
Target sequence (Q9GZU1 whole entry, looked up): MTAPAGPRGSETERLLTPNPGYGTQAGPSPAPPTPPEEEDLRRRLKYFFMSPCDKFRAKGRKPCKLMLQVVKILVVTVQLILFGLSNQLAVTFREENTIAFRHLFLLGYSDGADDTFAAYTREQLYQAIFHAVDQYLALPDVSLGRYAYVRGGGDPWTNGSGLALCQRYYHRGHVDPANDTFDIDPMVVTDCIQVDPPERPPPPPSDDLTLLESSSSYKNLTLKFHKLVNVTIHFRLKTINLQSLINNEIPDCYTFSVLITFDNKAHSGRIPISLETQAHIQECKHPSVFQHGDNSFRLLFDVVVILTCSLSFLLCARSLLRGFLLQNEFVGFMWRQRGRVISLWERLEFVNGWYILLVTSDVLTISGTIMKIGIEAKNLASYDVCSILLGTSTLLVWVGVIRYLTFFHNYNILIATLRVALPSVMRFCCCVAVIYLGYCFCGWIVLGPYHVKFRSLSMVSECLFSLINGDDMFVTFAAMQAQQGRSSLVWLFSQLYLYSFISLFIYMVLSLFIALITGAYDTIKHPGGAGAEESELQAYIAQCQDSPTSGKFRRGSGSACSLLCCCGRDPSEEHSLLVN
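Kinetic FDSS Ca2+ read in Tet-induced TRPML1-DL cells (ABD Ca8 dye plus quencher, 45-90 min RT loading): baseline, then compound, then 110 s agonist window; EC80 agonist 54-4 at 4uM final added afterwards for a 110 s antagonist window.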
Vif-APOBEC3F blk: qHTS for Inhibitors of Vif-A3F Interactions: qHTS. HeLa A3F-eYFP + Vif (tagged APOBEC3F with the HIV-1 protein that degrades it), YFP fluorescence increase. Potency, µM (top dose mostly 46.1 µM), for the others: top-dose activity, negative = active. actives 0.2% (n = 390,000); note: potency is the fitted concentration of half-maximal effect; % of control where 0% means no effect; nearly all actives have a fitted effect of over 65% in size
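HeLa cells stably expressing A3F-eYFP plus Vif, plated and incubated overnight at 37 deg C, then exposed to compounds overnight at 37 deg C. Blocked degradation read as raised yellow fluorescence (Ex 488/Em 500-530).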
PINK1 modulator: A Quantitative High throughput Screen to Identify Chemical Modulators of PINK1 Expression; PINK1 immunofluorescence, high-content cytometry, 24 h; Potency, µM (titrated, usually from 76.6 µM), for the others: at the highest dose activation (PINK1 increase), most hits filed as activators; actives 0.2% (n = 410,000); AID 624263, 2012; active = well fitted activation curve with a large enough effect; inconclusive = small, poorly fitted or top-dose-only effect; cell line not stated here; note: potency is the fitted concentration of half-maximal effect; % of control where 0% means no effect; nearly all actives have a fitted effect of over 65% in size
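Decision-based qHTS: stable cells, 24 h exposure to five compound concentrations, CCCP as control. Fixed cells stained for PINK1 plus nuclear, mitochondrial and cell markers, cytometer read.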
Vif-A3G inh: qHTS for Inhibitors of Vif-A3G Interactions: qHTS; DNA dC->dU-editing enzyme APOBEC-3G (Homo sapiens), Q9HC16; HeLa A3G-eYFP + Vif (tagged APOBEC3G with the HIV-1 protein that degrades it), YFP fluorescence, overnight; Potency, µM (titrated, usually from 46.1 µM), for inactives: at the top dose activity, negative = active, hits mostly inhibitors; actives 0.076% (n = 410,000); AID 602310, 2012; note: potency is the fitted concentration of half-maximal effect; % is set by controls: 0 for no effect and ±100 for the full control effect; nearly all actives have a fitted effect of over 60% in size
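Read-out is eYFP fluorescence (Ex 488/Em 500-530) from Vif-expressing HeLa A3G-eYFP cells; more signal means A3G escaped Vif-mediated degradation. Cells plated overnight, compound pinned in, incubated overnight at 37 deg C.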
TRPML1 blocker: qHTS for Inhibitors of the Human Mucolipin Transient Receptor Potential 1 (TRPML1); actives 0.02% (n = 390,000); Mucolipin-1 (Homo sapiens), Q9GZU1; activity change, negative = inhibition, % (no concentration beside the values); TRPML1-inducible cells, Ca2+ dye fluorescence, FDSS; hits give low values; inhibition of EC80 agonist-evoked calcium signal; in the data active = activity change below about -50%; inconclusive = between about -30% and that limit;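 note: stimulus is agonist 54-4 at its EC80 concentration; % is set by controls: 0 for no effect and ±100 for the full control effect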
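Tet-induced TRPML1-DL cells loaded with Ca8 no-wash calcium dye were read kinetically on FDSS. Compound addition was followed by EC80 agonist 54-4 (4 uM final); inhibition was read over 110 s.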
* marks the source's active call; other numbers are inactive results; [ ] = remark or other dose. Unless noted, calls come from the whole dose curve; as a rule, active = well fitted curve in the direction sought with a large enough effect; inconclusive = small, poorly fitted or top-dose-only effect, or another doubt; inactive = no such curve, though single readings can be large; an effect the other way counts as inactive or inconclusive.

`C/C(=N\N=C1\NC(=O)C(CC(=O)Nc2ccccc2F)S1)C1CCCCC1` (centres undefined) gave TRPML1 agonist 1, Vif-APOBEC3F blk -5%, PINK1 modulator 0%, Vif-A3G inh -2% and TRPML1 blocker -5.
Screening CC1CC(C)(C)Nc2ccc(OC(=O)c3ccco3)cc21 (centres undefined) returned TRPML1 agonist 0, Vif-APOBEC3F blk 32µM*, PINK1 modulator -1%, Vif-A3G inh 22µM* and TRPML1 blocker 8.
For Cc1ccsc1C(=O)N(C)C1CCS(=O)(=O)C1 (centres undefined) the results were TRPML1 agonist 0, Vif-APOBEC3F blk 1%, PINK1 modulator 0%, Vif-A3G inh 4% and TRPML1 blocker -5.
`COc1ccccc1N1CCN(c2ccc3cc(S(=O)(=O)N4CCCCC4)ccc3n2)CC1` gave TRPML1 agonist 96*, Vif-APOBEC3F blk -25%, PINK1 modulator 3%, Vif-A3G inh 2% and TRPML1 blocker -19.
Screening C/C(=N\NC(=O)C(C)n1nc(C)c([N+](=O)[O-])c1C)c1ccccc1O (centres undefined) returned TRPML1 agonist -1, Vif-APOBEC3F blk 5.6µM*, PINK1 modulator -1%, Vif-A3G inh -2% and TRPML1 blocker 0.
For COc1ccccc1-[n+]1c(C)cc(/C=C2\Sc3ccccc3N2C)cc1C the results were TRPML1 agonist 65*, Vif-APOBEC3F blk inconclusive, PINK1 modulator 4%, Vif-A3G inh inconclusive and TRPML1 blocker -12.
COc1ccc(CNC(=O)CCC(=O)Nc2ccc(Cl)cc2)cc1 was read as TRPML1 agonist 1, Vif-APOBEC3F blk 1%, PINK1 modulator 2%, Vif-A3G inh 4% and TRPML1 blocker -10.
Screening Cc1ccc2c(c1)c(/C=C/c1cc[n+](C)cc1)c(C)n2C returned TRPML1 agonist 6, Vif-APOBEC3F blk -91%, PINK1 modulator inconclusive, Vif-A3G inh inconclusive and TRPML1 blocker 3.
Screening CC[n+]1c(C=C2C=C(C)OC(C)=C2)sc2ccccc21 returned TRPML1 agonist 0, Vif-APOBEC3F blk inconclusive, PINK1 modulator 22µM*, Vif-A3G inh 5.6µM* and TRPML1 blocker 2.
`CCOC(=O)c1sc(=S)n(C)c1NC(=O)c1cccc(Br)c1` gave TRPML1 agonist -1, Vif-APOBEC3F blk -12%, PINK1 modulator 40µM*, Vif-A3G inh 0% and TRPML1 blocker -4.
For N#CCC(=N)N1CCN(c2ccc(F)cc2)CC1 the results were TRPML1 agonist 0, Vif-APOBEC3F blk -17%, PINK1 modulator 1%, Vif-A3G inh -5% and TRPML1 blocker -6.
Screening CCOC(=O)C1=C(Cc2ccc(F)cc2)C(=O)c2ccccc2C1=O returned TRPML1 agonist 9, Vif-APOBEC3F blk 25µM*, PINK1 modulator 10%[38.3 µM], Vif-A3G inh inconclusive and TRPML1 blocker 20.
Screening Cc1cccc(C)c1N1CCN(C(c2cc3ccccc3o2)c2nnnn2C(C)(C)C)CC1 (centres undefined) returned TRPML1 agonist 54* and PINK1 modulator 4%.
`COc1ccc(-n2nc3c(N4CCCC(C(=O)NCc5ccccc5C)C4)nnc(C)c3c2C)cc1` (centres undefined) gave TRPML1 agonist 2, Vif-APOBEC3F blk -5%, PINK1 modulator -1%, Vif-A3G inh inconclusive and TRPML1 blocker 35.
Screening Cc1nc(SCC(=O)CC(=O)OC(C)C)c(C#N)c(C)c1C returned TRPML1 agonist 71*, Vif-APOBEC3F blk 4%, PINK1 modulator 4%, Vif-A3G inh -2% and TRPML1 blocker -1.
For Cc1[nH]c2ccccc2c1/C=C/c1cnc2ccccc2n1 the results were TRPML1 agonist 3 and Vif-A3G inh inconclusive.
CCN(CC)c1ccc2nc3ccc(N)cc3[n+](-c3ccccc3)c2c1 was read as TRPML1 agonist 2, Vif-APOBEC3F blk 2%, PINK1 modulator 10µM*, Vif-A3G inh 7% and TRPML1 blocker 16.
For CC1CCCN(c2nc(-c3cccnc3)nc3scc(-c4ccccc4)c23)C1 (centres undefined) the results were TRPML1 agonist 1, Vif-APOBEC3F blk -9%, PINK1 modulator 28µM*, Vif-A3G inh -5% and TRPML1 blocker 13.
For O=C(Nc1ccc(Cl)c(Cl)c1)Nc1nnc(CSc2ccccc2)s1 the results were TRPML1 agonist 1, Vif-APOBEC3F blk -32%, PINK1 modulator 10µM*, Vif-A3G inh -3% and TRPML1 blocker -10.
`CCOC(=O)/C=C(\C)Sc1cc(O)c2ccccc2c1O` gave TRPML1 agonist 1, Vif-APOBEC3F blk 22µM*, PINK1 modulator 8%, Vif-A3G inh inconclusive and TRPML1 blocker 54.
For CCCCCCCCCC[n+]1ccc(/C=C/c2ccc(N(C)C)cc2)c2ccccc21 the results were TRPML1 agonist 57*, PINK1 modulator inconclusive and Vif-A3G inh inconclusive.
For Cc1ccc(-n2nc(C(=O)N(C)Cc3ccccc3)c3c4ccccc4n(C)c3c2=O)cc1 the results were TRPML1 agonist 0, Vif-APOBEC3F blk -3%, PINK1 modulator 0%, Vif-A3G inh -2% and TRPML1 blocker -2.
`COc1cc(/C=C2\SC(=S)N(CCC(=O)Nc3ccccc3)C2=O)cc(OC)c1OC` gave TRPML1 agonist 4, Vif-APOBEC3F blk inconclusive, PINK1 modulator 3%, Vif-A3G inh inconclusive and TRPML1 blocker -3.
CCOc1ccc(NC(=O)Cn2c(=O)n(Cc3ccc(C(=O)NCc4ccc(C)cc4)cc3)c(=O)c3ccccc32)cc1 was read as TRPML1 agonist 0, Vif-APOBEC3F blk 10µM*, PINK1 modulator 2%, Vif-A3G inh -1% and TRPML1 blocker 5.
For CCN(CC)c1ccc(/C=N/N2CC(=O)NC2=S)cc1 the results were TRPML1 agonist 2, Vif-APOBEC3F blk inconclusive, PINK1 modulator 40µM*, Vif-A3G inh 3% and TRPML1 blocker -13.
Screening CN(C)c1ccc(/C=C/c2sc3ccccc3[n+]2CCCCI)cc1 returned TRPML1 agonist 0, PINK1 modulator inconclusive and Vif-A3G inh -11%.
COc1cccc(N=Cc2c(O)n(-c3cccc(C)n3)c(=O)c3ccccc23)c1 was read as TRPML1 agonist 1, Vif-APOBEC3F blk 3%, PINK1 modulator 3%[38.3 µM], Vif-A3G inh 0% and TRPML1 blocker -4.
For Cc1ccc(Cl)cc1N1CCN(C(=O)Cn2cnc3sc(C)c(S(=O)(=O)N4CCC(C)CC4)c3c2=O)CC1 the results were TRPML1 agonist 0, Vif-APOBEC3F blk -21%, PINK1 modulator 2%, Vif-A3G inh 1% and TRPML1 blocker -29.

From PubChem
